Assay results taken from PubChem BioAssay (NCI).
About 83,000 compounds went through this panel and 20% of them were active in at least one assay; those are over-represented in the sample as a whole.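 How to read the values: 0–100, growth inhibition (40 = 60% inhibited); 0, no net growth; -100 to 0, cell death (-40 = 40% of starting cells died; -100 = all dead).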 Unmarked numbers belong to inactive results. Activity calls are given as the source filed them. Rule for the calls: active = growth percent below 10; inactive = the rest.

Tested on: MDA-MB-468 breast
Test: NCI-60 one-dose screen, 48 h (100 = growth as untreated, 0 = no growth, -100 = all killed)
Details: 10 µM unless noted

With N=C(N)c1ccc(-c2ccc(-c3ccc(Cl)c(Cl)c3)o2)cc1 the growth was -70.3% (active).
For COc1cc(N2CCC(N(C)C)CC2)ccc1Nc1ncc(Cl)c(Nc2ccccc2P(C)(C)=O)n1, the growth was -38.3% (active).
In the case of O=C1CCC(N2C(=O)c3cccc(NCCOCCOCCNC(=O)c4cc5c(o4)C(=O)c4ccccc4C5=O)c3C2=O)C(=O)N1 (stereo not given), the growth is reported as -41.6% (active).
CCN1CCN(c2nc(C)cc(NCc3cc(Nc4ccnc5cc(Cl)ccc45)ccc3F)n2)CC1 was tested, and the growth was -23.1% (active).
For NS(=O)(=O)c1cccc(Nc2nc(SCC(=O)c3ccc([N+](=O)[O-])cc3)nc3ccccc23)c1, the growth was 0.252% (active).
Nc1c(C(=O)Nc2ccccn2)sc2nc3c(cc12)CCCCCC3 was tested, and the growth was 8.53% (active).
In the case of CCOC(=O)c1cnc2ccc(Cl)cc2c1NCCCN(C)C, the growth is reported as -31.3% (active).
For Cc1cc(C)c(-c2c(N)cc(Br)cc2Br)c(N)c1, the growth was -17.1% (active).

Going from CN1CCN(C(=O)[C@@]2(C)CC[C@]3(C)CC[C@]4(C)C(=CC[C@@H]5[C@@]6(C)C/C(=C/c7ccncc7)C(=O)C(C)(C)[C@@H]6CC[C@]54C)[C@@H]3C2)CC1 to CNC(=O)c1cc(Oc2ccc3nc(NC(=O)c4ccc(CN5CCN(C)CC5)c(C(F)(F)F)c4)sc3c2)ccn1, the growth rises from 37.5% to 52.1%.

Compared with O=C1/C(=C\c2ccc(Br)o2)SC(=S)N1CCc1ccc(O)cc1, CCN(CC)CCOc1ccc(Nc2ncc3cc(-c4ccc(O)cc4)c(=O)n(C)c3n2)cc1 is higher in growth: 28.2% for the first, 44.8% for the second.

Compared with c1ccc(Cc2nn3cc(-c4ccccc4)nc3s2)cc1, CC(C)C1=NOC(=O)C1=Cc1cn(-c2ccccc2)nc1-c1ccc(F)cc1 is lower in growth: 101% for the first, 73.4% for the second.

Going from COc1ccc(Cl)cc1C(=O)Nc1nc2ccc(Cl)cc2s1 to COc1ccc(/C=C/C(=O)Nc2ccc(-c3nc4ccc(OC)cc4s3)cc2)cc1, the growth falls from 76.7% to 67.2%.

Going from CC1(C)Oc2cc3oc(=O)ccc3cc2C[C@@H]1OCCOS(=O)(=O)c1ccc(C#N)cc1 to CCOCCNc1ccc(S(=O)(=O)c2ccc(N)cc2)cc1N, the growth rises from 90.6% to 95.9%.

Going from NNC(=O)c1nc2ccccc2[nH]1 to CC(=O)c1cc2c(N)c(C(=O)Nc3ccccn3)sc2nc1C, the growth falls from 126% to 57.3%.

First: Cc1nn(-c2ccc(Cl)cc2)c2nc3c(nc12)C(=O)c1ccccc1-3
Second: Clc1ccc(CSc2nnc(-c3ccc(Cl)cc3)n2-c2ccccc2)cc1
The growth of the first is lower: 49.2% for the first, 64.8% for the second.

Compared with C=C1CC[C@@]2(C#N)[C@H]3[C@H](CC[C@@H]2C)[C@@H](C)C[C@@H](CC(C)(C)C#N)[C@H]13, N#Cc1nc(-c2ccccc2)oc1N1CCC(C2(C(F)(F)F)N=N2)CC1 is higher in growth: 59.7% for the first, 112% for the second.

First: Nc1ccc(S(=O)(=O)O)c2cc(S(=O)(=O)O)cc(O)c12
Second: CCOC(=O)c1c2c(n3ccc(NC(=O)CCN(CC)CC)cc13)C(=O)c1ncccc1C2=O
The growth of the first is higher: 106% for the first, 81.7% for the second.

First: Cc1nc2cc(Nc3nc(NCCO)nc(Nc4ccc(F)cc4)n3)ccc2n1Cc1ccccc1
Second: Cc1ccc(-c2nc(N3CCN(CC(=O)Nc4ccc(Cl)cc4)CC3)c3ccccc3n2)cc1
The growth of the first is higher: 99.2% for the first, 93.3% for the second.

Going from COc1cc(C2=NN(c3ccccc3)C(c3cccc(Nc4ccnc5cc(C(F)(F)F)ccc45)c3)C2)cc(OC)c1OC (stereo not given) to Nc1n[nH]c2cccc(C#Cc3cccc(C(=O)Nc4cc(C(F)(F)F)cc(C(F)(F)F)c4)c3)c12, the growth falls from 92.2% to 87.5%.

Compared with O=C(/C(=C/c1ccc([N+](=O)[O-])cc1)SCc1ccccc1)c1ccc(Cl)cc1, CS(=O)(=O)c1ccc(-c2nc3ccccn3c2/C=N/Nc2nc(-c3ccc(Br)cc3)cs2)cc1 is higher in growth: 70.4% for the first, 102% for the second.

Compared with CCCCN1C(=O)c2cccc3c(-c4ccc5c(c4)ncn5C4CCCCC4)ccc(c23)C1=O, CCCCOc1ccc(S(=O)(=O)N2CCN(c3nc(C)cc(N4CCOCC4)n3)CC2)cc1 is lower in growth: 101% for the first, 34.8% for the second.

Compared with COc1ccc(-n2c(C(O)c3ccccc3)nn(CN3CCOCC3)c2=S)cc1 (stereo not given), COc1ccc(/C=C/C(=O)c2cc3c(N)c(C(=O)Nc4ccc(OC)cc4)sc3nc2C)cc1 is lower in growth: 97.5% for the first, 11.6% for the second.

Compared with O=C1Nc2ccc(Br)cc2/C1=N/c1n[nH]c(=S)s1, CCCN1C(=O)/C(=c2\sc3n(c2=O)NC2C(N=3)N(CC)C(=O)N2CC)c2ccccc21 (stereo not given) is lower in growth: 103% for the first, 14.6% for the second.

First: CC(=O)c1sc2sc(C(C)=O)c(C)c2c1C
Second: CCN(CC)CCNc1ccc(Cl)cc1Cl
The growth of the first is lower: 61.4% for the first, 108% for the second.
